Experimental data as given in ChEMBL document CHEMBL1201862, “PubChem BioAssay data set” (2004).
The campaign covered roughly 1,200 compounds. About 140 (12%) were called active. The calls are words filed in the database; no cut-off is given here. Many of the other results were omitted from the sample, so actives are more common in it than they were.

assay: CFTR-F508del correctors, dose response, FRT cells, YFP quenching, cherry-pick (AID 743402); type: functional, cell-based

AbsAC35, active:
COc1ccc(C2C3=C(COC3=O)Oc3cc4c(cc32)OCO4)cc1OC (stereo not given) 116 µM, COc1ccc(NC(=O)C(=O)NCC2CCCN2S(=O)(=O)c2cccs2)cc1 (stereo not given) 87.6 µM, N#Cc1ccc(-c2cccs2)nc1SCc1cccnc1 107 µM, CC(=O)c1cccc(-c2ccnc3c2CC(C(=O)NCc2ccco2)O3)c1 (stereo not given) 40.3 µM, CCc1ccc(OCCNc2cc(N3CCNC(C)C3)ccc2[N+](=O)[O-])cc1 (stereo not given) 58.8 µM, CCN(CC)CCC(=O)Nc1cccc2c1C(=O)c1ccccc1C2=O 40.8 µM, O=C(OCc1ccc(Br)cc1)c1cc([N+](=O)[O-])ccc1N1CCOCC1 28.4 µM, COc1ccc(C2=Nn3c(nnc3-c3ccccc3OC)SC2)cc1OC1CCOC1 (stereo not given) 160 µM, CC(=O)Nc1ccc(S(=O)(=O)N2c3ccccc3C(C)=CC2(C)C)cc1 42.7 µM, O=c1c(O)c(-c2cccs2)oc2ccc(Cl)cc12 30.3 µM
